Measured values from PubChem BioAssay (NCATS).
Inconclusive results are not listed. Entries that show only a call come without a potency. Values without a mark were called inactive. Calls of active or inactive are those of the source. Calls come from the whole dose curve; as a rule, active = well fitted curve in the direction sought with a large enough effect; inconclusive = small, poorly fitted or top-dose-only effect, or another doubt; inactive = no such curve, though single readings can be large; an effect the other way counts as inactive or inconclusive. *1 amine or outer side, *2 acyl side, *3 side chain or, on linkers, in order; H or OH if unused. Where a SMILES comes first, the peptide text is derived from it. Bridges are numbered along the chain shown (N, C = ends). Roman numbers before positions name the chains, in order. [ ]: non-standard residue; d: D form. ξ: configuration not given here. Actinocin(9to1) = Cc1c2oc3c(C)ccc(C(=O)[*:1])c3nc-2c(C(=O)[*:2])c(N)c1=O; ξNMeV = CNC(C(=O)O)C(C)C; ξV = CC(C)C(N)C(=O)O; Sar = CNCC(=O)O

Columns and labels:
[1] = test system: Zika virus NS2B-NS3 protease (unlinked complex); test: Primary screen GU Rhodamine qHTS for Zika virus inhibitors: Unlinked NS2B-NS3 protease assay (AID 1347159); note: nearly all actives have a fitted effect of over 60% in size; note: potency is the fitted concentration of half-maximal effect
In short: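 Noncovalent NS2B hydrophilic domain–NS3 protease domain complex (25 nM) preincubated 15 min at room temperature with compounds (up to 114 microM) in 10 mM Tris-HCl pH 8.0, 0.01% Tween 20; 1.5 microM Rhodamine110 substrate added, fluorescence change over 15 min fitted to Hill equation.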

[2] = test system: Zika virus NS2B-NS3 protease (linked construct); test: Primary screen NINDS Rhodamine qHTS for Zika virus inhibitors (AID 1347160); note: nearly all actives have a fitted effect of over 55% in size; note: potency is the fitted concentration of half-maximal effect
In short: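 Purified linked NS2B-NS3 protease (NS2B hydrophilic domain joined to NS3 protease by flexible linker), 25 nM in 10 mM Tris-HCl pH 8.0, 0.01% Tween 20. Compounds titrated, 15 min preincubation at room temperature; 1.5 microM Rhodamine110 substrate, FITC fluorescence change over 15 min.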

[3] = Confirmatory screen NINDS Rhodamine qHTS for Zika virus inhibitors (AID 1347161); details: purified enzyme assay, Rhodamine110 substrate fluorescence, 15 min; note: potency is the fitted concentration of half-maximal effect; nearly all actives have a fitted effect of over 60% in size
In short: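 Each compound, titrated, sat 15 min with 25 nM linked protease before 1.5 microM Rhodamine110 substrate went in. Fluorescence gain over the next 15 min, in pH 8.0 Tris with Tween 20, gave Hill-fitted curves.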

[4] = Vero cells viability qHTS for Zika virus inhibitors (AID 1347167)
In short: (§1)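 Compounds were tested in concentration series on cells grown in DMEM containing 4% FBS. After 24 to 48 hours, cellular ATP was measured by luminescence with CellTiter Glo.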

[5] = HepG2 cells viability qHTS for Zika virus inhibitors (AID 1347168)
In short: as §1

[6] = OV-KATE Cancer Cell Toxicity qHTS against the NCATS CANVASS Library (AID 1347345)
In short: (§2)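 Toxicity is measured over 72 h of compound exposure at 37 degrees C under 5% CO2. Each well holds 1000 cells, pre-incubated for 4 hours before dosing across an 11-point range. CellTiter-Glo luminescence gives viability.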

[7] = HPAF-II Cancer Cell Toxicity qHTS against the NCATS CANVASS Library (AID 1347346); note: nearly all actives have a fitted effect of over 55% in size; note: potency is the fitted concentration of half-maximal effect; for activity change, negative = cytotoxicity: series mostly up to about 38 µM
In short: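 HPAF-II cells at 1000 cells/well were treated with an 11-point concentration series for 72 hours at 37 degrees C. Viability read by CellTiter-Glo luminescence.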

[8] = UWB1.289 Cancer Cell Toxicity qHTS against the NCATS CANVASS Library (AID 1347347); note: series mostly up to about 38 µM; nearly all actives have a fitted effect of over 60% in size
In short: as §2

[9] = OV-SAHO Cancer Cell Toxicity qHTS against the NCATS CANVASS Library (AID 1347348); note: series mostly up to about 38 µM; nearly all actives have a fitted effect of over 55% in size
In short: as §2

[10] = SW1088 Cancer Cell Toxicity qHTS against the NCATS CANVASS Library (AID 1347350); details: outcome: dose series up to 38.3 µM; note: nearly all actives have a fitted effect of over 75% in size; for activity change, negative = cytotoxicity: series mostly up to about 38 µM
In short: as §2

[11] = U-118MG Cancer Cell Toxicity qHTS against the NCATS CANVASS Library (AID 1347351); note: series mostly up to about 38 µM
In short: as §2

[12] = COV-362 Cancer Cell Toxicity qHTS against the NCATS CANVASS Library (AID 1347352); note: series mostly up to about 38 µM
In short: (§3)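 Cells at 1000/well were given compound 4 h after plating in an 11-point series. Viability was read by CellTiter-Glo luminescence after 72 h at 37 degrees C.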

[13] = A2780 Cisplatin Sensitive Ovarian Cancer Cell Toxicity qHTS against the NCATS CANVASS Library (AID 1347353); details: outcome: dose series up to 46.1 µM; note: nearly all actives have a fitted effect of over 60% in size; for activity change, negative = cytotoxicity: series mostly up to about 46 µM
In short: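 A2780 cells, 750/well, settled 4 h at 37 °C, then treated with an 11-point compound series for 72 h. Viability was read as ATPLite luminescence after 10 min at room temperature, with bortezomib as control.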

[14] = UWB1.289-WTBRCA1 Cancer Cell Toxicity qHTS against the NCATS CANVASS Library (AID 1347354)
In short: as §3

[15] = HEK-293 Cancer Cell Toxicity qHTS against the NCATS CANVASS Library (AID 1347355); details: outcome: dose series up to 46.1 µM; note: series mostly up to about 46 µM; nearly all actives have a fitted effect of over 65% in size
In short: as §3

[16] = test system: Zika virus NS2B-NS3 protease (linked); test: 384 well plate NINDS AMC confirmatory qHTS for Zika virus inhibitors (AID 1347163); note: potency is the fitted concentration of half-maximal effect; nearly all actives have a fitted effect of over 50% in size
In short: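 Linked NS2B-NS3 protease (final 5 nM, 30 nM or 60 nM) was preincubated with compounds (final up to 1 mM) for ~15 minutes. Ac-VKTGKR-AMC substrate (final 30 microM) then reacted for 25 minutes at room temperature in the dark. Fluorescence (ex 355/em 460 nm) was normalized to no-enzyme and no-inhibitor controls.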

[17] = test system: Zika virus NS2B-NS3 protease (linked construct); test: 384 well plate NINDS Rhodamine confirmatory qHTS for Zika virus inhibitors (AID 1347164);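 note: fluorescence from protease cleavage of Ac-LKRR-rhodamine 110 substrate; potency is the fitted concentration of half-maximal effect; nearly all actives have a fitted effect of over 65% in size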
In short: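 Linked protease at a final 5 nM, 30 nM or 60 nM was preincubated ~15 min with compounds, then given 10 microM Ac-LKRR-Rhodamine 110. Fluorescence (ex 485/em 538 nm) after 25 min in the dark at room temperature.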

[18] = molecular target: Lysine-specific demethylase 5B (Homo sapiens) (UniProt Q9UGL1); test: Optimization screen for KDM5B Histone Demethylases FDH coupled qHTS against the LOPAC library (AID 1347166)
In short: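 KDM5BDeltaAP (200nM final) preincubated 10 min with compound, then 12.5uM H3K4Me3, 25uM a-ketoglutarate, ascorbate, Fe(II), NAD+ and FDH added; 50mM HEPES pH 7.5, 0.01% Tween-20. NADH fluorescence (340/450 nm) change over 30 min, room temperature.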

Lysine-specific demethylase 5B (Homo sapiens), sequence (Q9UGL1 whole entry, looked up): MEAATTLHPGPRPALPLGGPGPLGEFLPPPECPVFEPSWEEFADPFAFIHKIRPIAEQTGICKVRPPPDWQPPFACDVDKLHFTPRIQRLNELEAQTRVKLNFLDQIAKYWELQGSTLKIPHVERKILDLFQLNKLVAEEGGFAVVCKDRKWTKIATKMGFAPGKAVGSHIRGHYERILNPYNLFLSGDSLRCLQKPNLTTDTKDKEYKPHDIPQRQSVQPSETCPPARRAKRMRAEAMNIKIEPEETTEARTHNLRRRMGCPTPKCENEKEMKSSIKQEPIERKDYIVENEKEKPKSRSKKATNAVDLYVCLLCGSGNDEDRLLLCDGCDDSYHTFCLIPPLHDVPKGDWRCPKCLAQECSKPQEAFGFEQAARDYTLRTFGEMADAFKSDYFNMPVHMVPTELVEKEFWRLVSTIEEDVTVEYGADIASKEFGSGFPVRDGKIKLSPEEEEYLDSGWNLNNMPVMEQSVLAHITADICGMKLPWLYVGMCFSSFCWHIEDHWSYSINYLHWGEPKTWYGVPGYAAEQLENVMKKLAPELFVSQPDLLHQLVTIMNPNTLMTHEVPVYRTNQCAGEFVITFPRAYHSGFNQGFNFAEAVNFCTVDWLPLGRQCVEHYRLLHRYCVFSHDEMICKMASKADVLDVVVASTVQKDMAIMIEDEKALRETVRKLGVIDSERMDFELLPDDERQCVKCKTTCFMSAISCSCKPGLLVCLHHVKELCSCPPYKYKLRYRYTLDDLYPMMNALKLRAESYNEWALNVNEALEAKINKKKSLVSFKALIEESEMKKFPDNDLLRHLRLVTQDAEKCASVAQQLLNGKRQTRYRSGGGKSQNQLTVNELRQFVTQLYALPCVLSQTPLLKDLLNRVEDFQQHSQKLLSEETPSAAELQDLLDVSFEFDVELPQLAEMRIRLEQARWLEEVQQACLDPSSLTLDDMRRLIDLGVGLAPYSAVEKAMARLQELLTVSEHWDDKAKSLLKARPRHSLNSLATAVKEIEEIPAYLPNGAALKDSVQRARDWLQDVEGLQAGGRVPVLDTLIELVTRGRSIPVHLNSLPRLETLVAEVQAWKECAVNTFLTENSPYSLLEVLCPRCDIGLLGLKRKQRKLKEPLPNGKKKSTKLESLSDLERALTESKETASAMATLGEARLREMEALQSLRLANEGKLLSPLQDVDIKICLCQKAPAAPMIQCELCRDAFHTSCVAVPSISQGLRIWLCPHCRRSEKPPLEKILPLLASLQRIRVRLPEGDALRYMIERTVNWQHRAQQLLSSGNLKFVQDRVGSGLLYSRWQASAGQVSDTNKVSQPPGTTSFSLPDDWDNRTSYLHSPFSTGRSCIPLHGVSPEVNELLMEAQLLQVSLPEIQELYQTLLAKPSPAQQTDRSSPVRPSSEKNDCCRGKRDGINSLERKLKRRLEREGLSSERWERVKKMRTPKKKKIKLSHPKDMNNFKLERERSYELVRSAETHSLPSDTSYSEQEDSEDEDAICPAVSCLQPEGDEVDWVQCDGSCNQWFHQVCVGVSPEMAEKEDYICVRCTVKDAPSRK

## CCOC(=O)Nc1nc2ccccc2[nH]1
[1]
  Potency: inactive
[2]
  Potency: inactive

## OC[C@H]1O[C@@H](n2cnc3c(NCc4ccc(O)cc4)ncnc32)[C@H](O)[C@@H]1O
[1]
  Potency: inactive
[2]
  Potency: inactive

## Cc1nc2c(-c3cnc(N)nc3)nc(N3CCOCC3)nc2n1C(C)C
[1]
  Potency: inactive
[2]
  Potency: inactive

## CC(=O)O[C@@H]1C[C@]2(C)[C@@]3(CCC4[C@@]5(C)CC[C@H](O[C@@H]6O[C@H](C(=O)O)[C@@H](O)[C@H](O[C@@H]7O[C@H](CO)[C@H](O)[C@H](O)[C@H]7O[C@@H]7O[C@@H](C)[C@H](O)[C@@H](O)[C@H]7O[C@@H]7OC[C@](O)(CO)[C@H]7O)[C@H]6O[C@@H]6O[C@H](CO)[C@H](O)[C@H](O)[C@H]6O)C(C)(C)C5CC[C@]42C)O[C@@H](O)[C@]12C3CC(C)(C)[C@@H](OC(=O)/C=C/c1ccc(O)c(O)c1)[C@@H]2OC(=O)/C=C/c1ccccc1 (stereo partly specified)
[1]
  Potency: 3.16 µM (active)
[2]
  Potency: 2.46 µM (active)
[3]
  Potency: 1.66 µM (active)
[4]
  activity change, negative = cytotoxicity: -1.71% [at 8.96 µM]
[5]
  activity change, negative = cytotoxicity: 0.159% [at 8.96 µM]

## CO[C@@H]1COCC[C@@H]1N[C@@H]1CC[C@@](C(=O)N2CCc3ncc(C(F)(F)F)cc3C2)(C(C)C)C1
[1]
  Potency: inactive
[2]
  Potency: inactive

## OCc1ccccc1O[C@@H]1O[C@H](CO)[C@@H](O)[C@H](O)[C@H]1O
[1]
  Potency: inactive
[2]
  Potency: inactive

## COc1cc2c(Nc3ccc(Cl)c(Cl)c3F)ncnc2cc1OCC1C[C@@H]2CN(C)C[C@@H]2C1 (stereo partly specified)
[1]
  Potency: inactive
[2]
  Potency: inactive

## C/C(=C/CO)CC[C@@H]1[C@@]2(C)CCC[C@](C)(C(=O)O)C2CC[C@@]1(C)O (stereo partly specified)
[1]
  Potency: inactive
[2]
  Potency: inactive

## CC[C@H]1OC(=O)C[C@@H](O)[C@H](C)[C@@H](O[C@@H]2O[C@H](C)[C@@H](O)[C@H](N(C)C)[C@H]2O)[C@@H](CCN2C[C@H](C)C[C@H](C)C2)C[C@@H](C)C(=O)/C=C/C(C)=C/[C@@H]1CO[C@@H]1O[C@H](C)[C@@H](O)[C@@H](OC)[C@H]1OC
[1]
  Potency: inactive
[2]
  Potency: inactive

## CC1CCC2C(C)(C)C(O)CCC2(C)C12Cc1c(O)cc3c(c1O2)C(N)=NC3 (stereo unspecified)
[1]
  Potency: inactive
[2]
  Potency: inactive

## CC(C)(O)C1CC=C(C(=O)OCC2OC(Oc3c(O)cc(C(=O)O)cc3O)C(O)C(O)C2O)CC1 (stereo unspecified)
[4]
  outcome: inactive
[5]
  outcome: inactive

## CC1=C2C(=O)O[C@@H](c3ccoc3)[C@]2(C)CCC1
[6]
  outcome: inactive
[7]
  Potency: inactive
[8]
  outcome: inactive
[9]
  outcome: inactive
[10]
  outcome: inactive
[11]
  outcome: inactive
[12]
  outcome: inactive
[13]
  outcome: inactive
[14]
  outcome: inactive
[15]
  outcome: inactive

## CC12CCC3C(C)(C)C(O)CCC3(C)C1Cc1c(oc(C(=O)O)cc1=O)O2 (stereo unspecified)
[3]
  Potency: 27.3 µM (active)

## O=S(=O)(O)c1cc(O)c2c(N=Nc3ccc(Nc4ccccc4)c4c(S(=O)(=O)O)cccc34)cc(S(=O)(=O)O)cc2c1
[3]
  Potency: 5.62 µM (active)
[16]
  Potency: 12.6 µM (active)
[17]
  Potency: 6.31 µM (active)

## CN1Cc2c(N)cccc2C(c2ccccc2)C1 (stereo unspecified)
[18]
  outcome: inactive

## Cc1c2oc3c(C)ccc(C(=O)N[C@@H]4C(=O)NC(C(C)C)C(=O)N5CCC[C@H]5C(=O)N(C)CC(=O)N(C)C(C(C)C)C(=O)O[C@@H]4C)c3nc-2c(C(=O)N[C@@H]2C(=O)NC(C(C)C)C(=O)N3CCC[C@H]3C(=O)N(C)CC(=O)N(C)C(C(C)C)C(=O)O[C@@H]2C)c(N)c1=O (stereo partly specified) (I: T[ξV]P[Sar][ξNMeV] / II: T[ξV]P[Sar][ξNMeV]; ester I:1-I:C, II:1-II:C; linker I:N-II:N via Actinocin(9to1))
[4]
  outcome: inactive
[5]
  outcome: inactive

## C/C=C/C=C/C(CC(=O)O)Nc1ccc(C=O)cc1 (stereo unspecified)
[6]
  outcome: inactive
[7]
  Potency: 3.75 µM (active)
[9]
  outcome: inactive
[10]
  outcome: inactive
[11]
  outcome: inactive
[12]
  outcome: inactive
[13]
  outcome: inactive
[14]
  outcome: inactive
[15]
  outcome: inactive
